From PubChem BioAssay (EPA / NIEHS) come the findings set out here.

Where “and” joins values, the source holds several entries; their conditions need not be identical. Identical values can stand only once. Inconclusive results are not listed. A structure can be active in one record and inactive in another. Calls of active or inactive are those of the source. The calls were made as follows, unless noted: active = hit-call score of the fitted dose curve at least 0.9, where 1 is the maximum; inactive = score below 0.9.

Read-out in test [1]: E-selectin (Homo sapiens) (UniProt P16581)
As to the kind of experiment: BSK_SAg_Eselectin: BioMAP Diversity Plus: SAg Assay for Eselectin Biomarker Activity (AID 2283091). The settings on record: primary human HUVEC with PBMC; actives raise or lower the signal. The essentials: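 Co-culture: HUVEC + PBMC. Dose compound; 24 h. ELISA for E-selectin. Bidirectional fit vs DMSO.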

Read-out in test [2]: Monokine induced gamma interferon (MIG), CXCL9 (gene 4283)
The test is described as follows: BSK_SAg_MIG: BioMAP Diversity Plus: SAg Assay for Monokine induced gamma interferon (MIG) Biomarker Activity (AID 2283092). Particulars: primary human HUVEC with PBMC; actives raise or lower the signal. The essentials:
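ELISA readout of MIG/CXCL9; primary human umbilical vein endothelial cells co-cultured with peripheral blood mononuclear cells; 24 h post-dose; gain/loss fit vs DMSO baseline.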

A short description of test [3]: BSK_SAg_PBMCCytotoxicity: PBMC Cytotoxicity Assessment in the BioMAP Diversity Plus: SAg Assay (AID 2283093).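 Also: PBMC viability measured as Alamar Blue reduction fluorescence at 546/580 nm; fitted both ways against DMSO so a hit may be loss or gain of signal.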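 As to AC50: PBMC superantigen activated with SEB plus TSST-1 one hour after compound addition.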 The settings on record: primary human HUVEC with PBMC. A digest of the protocol:
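Compound added to 75,000 PBMC/well for 1 h; SEB and TSST-1 then added at 20 ng/mL final each; 90 h incubation; Alamar Blue 6 h; read 546/580 nm ex/em. Activity fitted bidirectionally relative to DMSO baseline.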

Read-out in test [4]: Interleukin-8 (IL8), CXCL8 (gene 3576)
The test is described as follows: BSK_SAg_IL8: BioMAP Diversity Plus: SAg Assay for Interleukin-8 (IL8) Biomarker Activity (AID 2283094). The settings on record: primary human HUVEC with PBMC; actives raise or lower the signal. A digest of the protocol:
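ELISA read-out of IL-8 in a primary human vascular co-culture (umbilical vein endothelium plus PBMC), taken 24 h after compound addition. Values derive from bidirectional fits against DMSO negative controls.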

Test [5] in a line: BSK_SAg_Proliferation: Cell Proliferation Assessment in the BioMAP Diversity Plus: SAg Assay (AID 2283095).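 Also: relative cell number as total protein by SRB absorbance in sub-confluent culture.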 The settings on record: primary human HUVEC with PBMC. A digest of the protocol:
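Cells (endothelium plus PBMC, human primary) were dosed with chemical, cultured 96 h, fixed in 10% TCA and stained with 0.1% SRB. Absorbance at 560 nm gave relative protein, fitted bidirectionally relative to DMSO.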

The nature of test [6]: BSK_SAg_SRB: Viability Assessment in the BioMAP Diversity Plus: SAg Assay (AID 2283096).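 Also: cells read one day after compound addition; hits may be either gain or loss of signal compared with DMSO.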 The settings on record: primary human HUVEC with PBMC. The essentials:
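Total protein by sulforhodamine B staining, 24 h after dosing, in HUVEC–PBMC co-culture; DMSO-referenced bidirectional fitting.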

Test [7] addresses human CYP1A2, CYP1A2 (gene 1544) (UniProt P05177). As to the kind of experiment: NVS_ADME_hCYP1A2: NovaScreen (NVS) CYP450-related Enzyme Activity (ADME) Assay for human CYP1A2 (AID 2283102; active = hit-call score of the fitted dose curve at least 0.9, where 1 is the maximum;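 also: potency for inhibition since loss of fluorescence marks reduced CYP1A2 activity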). A digest of the protocol:
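rec. hCYP1A2 (insect cells), cell-free; fluorogenic substrate; 0.5 h; FI read. Baseline = acetonitrile; signal loss = inhibition. 10 uM duplicate primary → conc. series for actives.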

The target in test [8] is Cytochrome P450 2C19 (Homo sapiens) (UniProt P33261). As to the kind of experiment: NVS_ADME_hCYP2C19: NovaScreen (NVS) CYP450-related Enzyme Activity (ADME) Assay for human CYP2C19 (AID 2283113; active = hit-call score of the fitted dose curve at least 0.9, where 1 is the maximum;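 also: potency for inhibition seen as loss of fluorescent signal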). The essentials: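 Fluorescence intensity was measured 1 hour after chemicals were added to insect-cell-derived recombinant CYP2C19 with fluorogenic substrate. Decreased signal versus acetonitrile control was taken as reduced enzyme activity; initial testing used 10 uM in duplicate.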

The test system of a further test is rat CYP2B1, gene 24300. As to the kind of experiment: NVS_ADME_rCYP2B1: NovaScreen (NVS) CYP450-related Enzyme Activity (ADME) Assay for rat CYP2B1 (AID 2283117; active = hit-call score of the fitted dose curve at least 0.9, where 1 is the maximum). The essentials: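 Recombinant rat CYP2B1 with fluorogenic substrate, read at 0.75 h. Primary screen in duplicate at 10 uM; compounds meeting threshold (e.g., 30% inhibition) re-run in concentration-response up to 20 uM. Fitted against acetonitrile control.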

In test [9] the target is Cytochrome P450 3A4 (Homo sapiens) (UniProt P08684). The test is described as follows: NVS_ADME_hCYP3A4: NovaScreen (NVS) CYP450-related Enzyme Activity (ADME) Assay for human CYP3A4 (AID 2283110; active = hit-call score of the fitted dose curve at least 0.9, where 1 is the maximum). The essentials: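 Compounds were first screened in duplicate at 10 uM against recombinant CYP3A4 produced in insect cells, then actives were run in concentration series. Enzyme activity was measured by fluorescence after 0.33 hour, with acetonitrile as baseline.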
Cytochrome P450 3A4 (Homo sapiens), sequence (P08684 whole entry, looked up): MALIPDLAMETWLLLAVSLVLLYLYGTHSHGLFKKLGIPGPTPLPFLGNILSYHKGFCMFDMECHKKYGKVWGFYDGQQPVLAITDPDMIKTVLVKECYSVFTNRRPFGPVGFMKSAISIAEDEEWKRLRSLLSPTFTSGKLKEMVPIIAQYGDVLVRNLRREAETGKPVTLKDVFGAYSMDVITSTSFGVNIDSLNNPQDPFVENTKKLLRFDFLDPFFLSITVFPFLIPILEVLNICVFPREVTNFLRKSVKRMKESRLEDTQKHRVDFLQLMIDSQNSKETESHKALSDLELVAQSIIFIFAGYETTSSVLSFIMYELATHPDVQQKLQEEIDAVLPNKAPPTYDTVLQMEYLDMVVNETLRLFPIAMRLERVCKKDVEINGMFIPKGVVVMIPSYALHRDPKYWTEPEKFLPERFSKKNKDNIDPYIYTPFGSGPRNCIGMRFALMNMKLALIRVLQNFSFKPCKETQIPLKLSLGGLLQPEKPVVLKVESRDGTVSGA

The target in test [10] is human CYP4F12, CYP4F12 (gene 66002) (UniProt Q9HCS2). The test is described as follows: NVS_ADME_hCYP4F12: NovaScreen (NVS) CYP450-related Enzyme Activity (ADME) Assay for human CYP4F12 (AID 2283111; active = hit-call score of the fitted dose curve at least 0.9, where 1 is the maximum). A digest of the protocol: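 Cell-free fluorescence assay of recombinant human CYP4F12 activity on a specific substrate, read 0.5 h after dosing. Primary screen in duplicate at 10 uM, then concentration series for actives; loss of signal fitted against acetonitrile negative control.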
human CYP4F12, CYP4F12 (gene 66002), sequence (Q9HCS2 whole entry, looked up): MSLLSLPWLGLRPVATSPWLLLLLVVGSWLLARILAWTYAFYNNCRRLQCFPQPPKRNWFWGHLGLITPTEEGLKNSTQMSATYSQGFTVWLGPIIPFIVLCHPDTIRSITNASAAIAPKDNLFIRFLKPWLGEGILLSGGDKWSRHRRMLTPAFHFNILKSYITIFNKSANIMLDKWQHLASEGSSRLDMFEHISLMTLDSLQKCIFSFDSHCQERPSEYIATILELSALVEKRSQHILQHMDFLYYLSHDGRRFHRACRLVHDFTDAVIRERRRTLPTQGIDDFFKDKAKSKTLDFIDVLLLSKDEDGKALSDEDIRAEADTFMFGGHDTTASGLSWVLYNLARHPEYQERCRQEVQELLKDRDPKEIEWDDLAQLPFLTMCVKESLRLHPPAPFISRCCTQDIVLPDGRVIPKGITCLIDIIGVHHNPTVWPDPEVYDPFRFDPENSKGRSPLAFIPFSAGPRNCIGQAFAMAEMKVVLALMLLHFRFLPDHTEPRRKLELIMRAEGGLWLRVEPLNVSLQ

Test [11] deals with human CYP2D6, CYP2D6 (gene 1565) (UniProt P10635). As to the kind of experiment: NVS_ADME_hCYP2D6: NovaScreen (NVS) CYP450-related Enzyme Activity (ADME) Assay for human CYP2D6 (AID 2283107; active = hit-call score of the fitted dose curve at least 0.9, where 1 is the maximum). A digest of the protocol: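 Insect-cell recombinant enzyme + fluorogenic substrate, cell-free; 1 h incubation; fluorescence intensity readout. Acetonitrile = neg. ctrl/baseline. Single-point 10 uM, duplicate; follow-up concentration series.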
human CYP2D6, CYP2D6 (gene 1565), sequence (P10635 whole entry, looked up): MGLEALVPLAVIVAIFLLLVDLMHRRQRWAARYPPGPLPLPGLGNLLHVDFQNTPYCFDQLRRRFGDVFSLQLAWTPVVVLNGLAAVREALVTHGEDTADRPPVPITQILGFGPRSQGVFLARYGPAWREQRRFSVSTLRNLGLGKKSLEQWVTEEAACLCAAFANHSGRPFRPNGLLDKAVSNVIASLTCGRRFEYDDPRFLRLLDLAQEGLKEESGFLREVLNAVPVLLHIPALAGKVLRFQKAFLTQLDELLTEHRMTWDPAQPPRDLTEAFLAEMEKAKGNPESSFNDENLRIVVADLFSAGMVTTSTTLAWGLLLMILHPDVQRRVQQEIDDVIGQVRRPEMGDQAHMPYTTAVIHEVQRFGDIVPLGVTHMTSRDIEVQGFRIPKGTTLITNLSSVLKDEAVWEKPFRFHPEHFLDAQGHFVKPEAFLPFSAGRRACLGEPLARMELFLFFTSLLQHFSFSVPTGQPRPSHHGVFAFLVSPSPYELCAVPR

In test [12] the target is human CYP2C9, CYP2C9 (gene 1559) (UniProt P11712). As to the kind of experiment: NVS_ADME_hCYP2C9: NovaScreen (NVS) CYP450-related Enzyme Activity (ADME) Assay for human CYP2C9 (AID 2283108; active = hit-call score of the fitted dose curve at least 0.9, where 1 is the maximum). The essentials: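 Fluorescence readout of CYP2C9 activity (SF9-expressed human enzyme) at 0.75 h. The primary screen used 10 uM in duplicate, with concentration-response follow-up for actives; acetonitrile was the negative control.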
human CYP2C9, CYP2C9 (gene 1559), sequence (P11712 whole entry, looked up): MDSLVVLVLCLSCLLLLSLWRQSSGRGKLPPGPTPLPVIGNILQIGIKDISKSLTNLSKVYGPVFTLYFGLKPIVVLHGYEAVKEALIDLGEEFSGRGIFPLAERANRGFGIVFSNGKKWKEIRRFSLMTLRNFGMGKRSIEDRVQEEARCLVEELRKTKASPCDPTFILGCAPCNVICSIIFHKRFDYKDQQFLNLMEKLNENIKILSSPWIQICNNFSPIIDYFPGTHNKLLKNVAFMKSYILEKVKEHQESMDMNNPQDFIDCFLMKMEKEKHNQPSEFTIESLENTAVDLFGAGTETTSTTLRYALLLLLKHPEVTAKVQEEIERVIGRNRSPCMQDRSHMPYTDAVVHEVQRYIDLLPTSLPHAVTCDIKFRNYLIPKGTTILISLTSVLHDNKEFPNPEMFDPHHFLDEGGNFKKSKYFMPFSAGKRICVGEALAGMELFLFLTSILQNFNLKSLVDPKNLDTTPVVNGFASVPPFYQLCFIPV

E-selectin (Homo sapiens), sequence (P16581 whole entry, looked up): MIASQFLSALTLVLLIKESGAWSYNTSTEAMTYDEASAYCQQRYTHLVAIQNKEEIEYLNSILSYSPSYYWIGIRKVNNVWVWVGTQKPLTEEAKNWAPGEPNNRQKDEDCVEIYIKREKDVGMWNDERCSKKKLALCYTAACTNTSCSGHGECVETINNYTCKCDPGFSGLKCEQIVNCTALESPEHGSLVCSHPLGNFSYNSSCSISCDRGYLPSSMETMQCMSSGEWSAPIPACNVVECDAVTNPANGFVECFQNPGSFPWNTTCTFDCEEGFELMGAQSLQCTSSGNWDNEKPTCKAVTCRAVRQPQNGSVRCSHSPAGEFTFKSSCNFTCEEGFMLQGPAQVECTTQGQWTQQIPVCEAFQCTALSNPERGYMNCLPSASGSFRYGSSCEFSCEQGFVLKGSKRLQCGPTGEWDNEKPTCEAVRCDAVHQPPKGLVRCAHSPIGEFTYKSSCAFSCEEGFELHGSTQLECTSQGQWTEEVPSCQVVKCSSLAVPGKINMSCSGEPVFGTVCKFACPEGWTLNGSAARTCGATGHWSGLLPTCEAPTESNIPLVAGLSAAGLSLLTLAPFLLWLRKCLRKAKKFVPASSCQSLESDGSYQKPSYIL
human CYP1A2, CYP1A2 (gene 1544), sequence (P05177 whole entry, looked up): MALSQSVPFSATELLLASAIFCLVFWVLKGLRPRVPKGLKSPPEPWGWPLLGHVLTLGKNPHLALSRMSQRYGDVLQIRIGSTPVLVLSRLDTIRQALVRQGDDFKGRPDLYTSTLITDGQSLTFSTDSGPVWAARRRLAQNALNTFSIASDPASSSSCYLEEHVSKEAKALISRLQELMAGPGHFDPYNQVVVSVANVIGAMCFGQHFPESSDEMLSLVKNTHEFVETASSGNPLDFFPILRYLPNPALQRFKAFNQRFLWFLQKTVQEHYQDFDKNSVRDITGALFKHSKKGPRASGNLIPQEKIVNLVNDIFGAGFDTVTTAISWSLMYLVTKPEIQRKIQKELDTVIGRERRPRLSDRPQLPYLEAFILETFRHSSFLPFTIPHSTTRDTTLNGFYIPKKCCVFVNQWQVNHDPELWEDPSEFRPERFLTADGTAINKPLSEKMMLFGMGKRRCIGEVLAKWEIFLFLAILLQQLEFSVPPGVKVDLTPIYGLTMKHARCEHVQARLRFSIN

With `Nc1cc2c3c(c1)C(c1ccccc1)=N[C@@H](NC(=O)c1cccnc1)C(=O)N3CC2`, in test [1], the concentration at half-maximal activity (AC50) (in general, the midpoint of the concentration-response curve, whichever way the signal moves) was 1.12 µM (active). Moreover, the outcome in [2], in test [3], in test [4], in test [5] and in [6] was inactive.
`O=P(Oc1ccccc1)(Oc1ccccc1)Oc1ccccc1`: the AC50 in [1] is 33.7 µM (active); in [2], 31.3 µM (active); in [4] it was 30.2 µM (active); in test [5], 32.2 µM (active); in test [6], 29.3 µM (active); in test [7], 5.67 µM (active). For the same compound, the AC50 in [8] was 0.872 µM (active). Moreover, the outcome in [3] was inactive.
As to `O=S1(=O)OCC2C(CO1)C1(Cl)C(Cl)=C(Cl)C2(Cl)C1(Cl)Cl` (centres undefined), the result in test [1], in [2], in test [3], in test [4], in test [5] and in test [6] was inactive. Also, in test [8], the AC50 was 2.43 µM (active).
In the case of `O=c1ssc(Cl)c1Cl`, the AC50 is 4.28 µM (active) in test [1]; 9 µM (active) in test [2]; 4.21 µM (active) in [3]; 8.19 µM (active) in test [4]; 1.94 µM (active) in test [5]; 6.23 µM (active) in test [6]. For the same compound, the outcome with rat CYP2B1, gene 24300 was inactive.
As for `CCOC(=O)c1ccccc1C(=O)OCC`, the outcome in test [1], in [2], in test [3], in test [4], in [5] and in test [6] was inactive. Besides, in test [9], the compound was called inactive.
As for `N#Cc1c(-c2ccc(Cl)cc2)[nH]c(C(F)(F)F)c1Br`, the AC50 in test [1] is 0.267 µM (active); in test [2] it was 2.85 µM (active); in [4], 0.178 µM (active); in [5], 1.86 µM (active); in test [6] it was 4.34 µM (active).
Regarding `OCC(F)(F)OC(F)(F)C(F)(F)OC(F)(F)C(F)(F)OC(F)(F)CO`, the AC50 was 38.3 µM (active) and 42.9 µM (active) in [1]; 17.9 µM (active) in [4]. In addition, the outcome in test [2], in [4], in test [5] and in [6] was inactive.
Regarding `CCC1(c2ccccc2)C(=O)N=C(O)NC1=O` (centres undefined), the outcome in test [1], in test [2], in test [3], in test [4], in [5] and in [6] was inactive. In test [10], the compound was classed as inactive.
On to `O=P1(N(CCCl)CCCl)NCCCO1` (centres undefined), for which the outcome in test [1], in test [2], in test [3], in test [4], in test [5] and in test [6] was inactive. Also, the call in [10] was inactive.
Regarding `CCOP(=S)(OCC)SCS(=O)(=O)CC`, the outcome in test [1], in [2], in test [4], in test [5] and in [6] was inactive.
In the case of `CC(O)C(F)(F)C(F)(F)F` (centres undefined), the outcome in test [1], in test [2], in test [4], in [5] and in test [6] was inactive.
Regarding `CC(C)Nc1ccc(Nc2ccccc2)cc1`, the AC50 in [1] was 5.98 µM (active); in [2], 9.5 µM (active); in [3], 0.016 µM (active); in test [4], 5.34 µM (active); in test [5] it was 0.0375 µM (active); in test [6], 14.1 µM (active). Also, the AC50 in test [12] was 2.66 µM (active); in test [8], 3.42 µM (active). Moreover, in test [11], the call was inactive.
For the compound `Cc1ccc2c(c1N)C(=O)c1ccccc1C2=O`, the result in [1], in test [2], in test [3], in test [4], in test [5] and in test [6] was inactive. Further, in [9], the compound was classed as inactive. Also, the AC50 in test [11] is 5 µM (active); in test [12] it was 0.0118 µM (active); in [8], 3.02 µM (active).
